Source: PubChem BioAssay AID2314 (National Center for Advancing Translational Sciences (NCATS), 2010)
Hit rate of the full screen: of about 300,000 compounds, about 37,000 (12%) were called active. The entries come from a sample that favours actives as a whole. Unmarked numbers belong to inactive results. Cut-off read from the data, not from the text of the source: active = max response mostly above about 13% (no sharp cut-off); inactive = mostly below about 14%.

Test: Cycloheximide Counterscreen for Small Molecule Inhibitors of Shiga Toxin; note: read at 38.3 µM for the half of the compounds with a filed dose; 0% is about no effect
Settings: cell reporter, cycloheximide protein synthesis inhibition counterscreen; active compounds read high
With `COc1ccc(N2CCN(C(=O)C3CCN(C(=O)c4ccccc4Cl)CC3)CC2)cc1` the max response was 0.346%.
With `O=C(Cc1cccc2ccccc12)NCCC1=CCCCC1` the max response was -2.35%.
For `Cc1nc(COc2cccc(Cl)c2)sc1C(=O)/C=C/N(C)C`, the max response was 40.9% (active).
`NS(=O)(=O)c1cccnc1Nc1cccc(Cl)c1` showed a max response of 5.31%.
With `COC(=O)C1(C)NC(c2ccccc2OC)C2C(=O)N(c3ccccc3)C(=O)C21` (configuration not stated) the max response was -3.69%.
With `O=C(O)c1cccc(N2C(=O)Nc3ccccc3N2O)c1` the max response was 24.6% (active).
`CCOC(=O)c1cc2c(nc1NC(=S)Nc1ccccc1)CC(C)(CC)OC2` (configuration not stated) gave a max response of -1.51%.
Molecule `O=C(NCCc1ccccc1)c1ccc(OCCOc2ccccc2)cc1` has a max response of 0.57%.
For `COc1ccc(C2=NN(C(C)=O)C(c3ccccc3)C2)cc1` (configuration not stated), the max response was 20.9% (active).
With `O=C(Cn1ncc(N2CCCC2)c(Br)c1=O)c1ccc(Cl)cc1` the max response was 21.9% (active).
`CC(C)(C)c1ccc(C(=O)N2CCC(C(=O)N3CCCCC3)CC2)cc1` showed a max response of -2.39%.
`C=CCOc1ccccc1NC(=O)CN1C(=O)CNC1=O` showed a max response of 0.268%.
Molecule `COc1ccc(-c2nc3ccccc3c(=O)n2CCc2ccc(O)cc2)cc1` has a max response of 17.7%.
For `Cc1nn2cc(-c3ccc(Cl)cc3)cnc2c1Br`, the max response was 23.7% (active).
With `N#Cc1ccc(CSc2ncccn2)cc1` the max response was 19.6% (active).
`O=C(CSc1nnc(-c2ccco2)n1Cc1ccccc1)NC(=O)NCc1ccco1` gave a max response of 9.36%.
Work on `COc1ccc(C(=O)CSc2nccc(=O)[nH]2)cc1` yielded a max response of 8.3%.
Molecule `CCOc1ccccc1OCCCNCc1ccccc1` has a max response of -2.14%.
`COc1ccc(Cl)cc1NC(=O)C(C)N1CCc2ccccc21` (configuration not stated) gave a max response of -0.595%.
With `O=C(Cc1cccs1)NCc1cccc(C(F)(F)F)c1` the max response was 36.1% (active).
Molecule `Cc1ccc(S(=O)(=O)NCc2ccc(C(=O)NC3CCC(C)CC3)cc2)cc1` (configuration not stated) has a max response of -10.9%.
In the case of `COc1cccc(NC(=O)CN(C)C(=O)/C=C/c2cc(OC)ccc2OC)c1`, the max response is reported as -0.59%.
In the case of `COc1ccc(F)cc1C(=O)C1CCCN(C(=O)CCc2ccccn2)C1` (configuration not stated), the max response is reported as 7.94%.
Work on `CCOc1ccc(S(=O)(=O)N2CCC(C(=O)NCc3ccccn3)CC2)cc1Cl` yielded a max response of -1.51%.
In the case of `CC(=O)Nc1ccc(/C(C)=N/NC(=O)CN(c2ccccc2Br)S(C)(=O)=O)cc1`, the max response is reported as 8.32%.
In the case of `COC(=O)c1ccc(NC(=O)CSc2nc(N)c(NC(=O)c3ccc(Br)o3)c(=O)[nH]2)cc1`, the max response is reported as 9.86%.
Molecule `NS(=O)(=O)c1cccc(NC(=O)COC(=O)/C=C/c2ccco2)c1` has a max response of 0.371%.
Work on `COc1ccc(S(=O)(=O)N2CCN(C(=O)NC3CCCCC3)CC2)cc1` yielded a max response of 1.04%.
With `O=C(NCCO)C(=O)NCC(c1ccc2c(c1)OCO2)N1CCN(c2ccc(F)cc2)CC1` (configuration not stated) the max response was -1.46%.
Work on `CCOC(=O)N1CCN(S(=O)(=O)c2ccc(OC)cc2)CC1` yielded a max response of -1.81%.
In the case of `Cc1cccc(NC(=O)c2cc(S(=O)(=O)N3CCC4(CC3)OCCO4)ccc2F)c1`, the max response is reported as -1.02%.
With `CC(=O)NCC(=O)N1CCC(n2nccc2NC(=O)CCCc2ccccc2)CC1` the max response was 26.3% (active).
Molecule `CC1(C)NC(=O)N(CC(=O)Nc2cc(C(F)(F)F)cc(C(F)(F)F)c2)C1=O` has a max response of -1.59%.
Molecule `COCCNC(=O)c1ccccc1-c1nc(-c2ccccc2Cl)no1` has a max response of 28.8%.
`COc1ccc(OC)c(-c2csc(-c3cccs3)n2)c1` showed a max response of 30.2%.
For `O=C(COC(=O)c1ccc(S(=O)(=O)N2CCc3ccccc3C2)cc1)NC(=O)NCc1ccco1`, the max response was 6.51%.
In the case of `COc1ccc(C2/C=C\CN(C(=O)c3ccc(C)cc3)C(Cc3ccccc3)C(=O)N2Cc2ccc(F)cc2)cc1` (configuration not stated), the max response is reported as 2.85%.
For `Cc1ccn(-c2cccc(-n3ccc(C)n3)n2)n1`, the max response was 91.1% (active).
`CC1CCN(C(=O)c2ccc3c(c2)NC(=O)CN3)CC1` showed a max response of -6.43%.
For `CN(CC(=O)Nc1ccc(N2CCOCC2)cc1)CC(=O)Nc1ccccc1[N+](=O)[O-]`, the max response was -1.06%.
`CN(C(=O)C1CCN(c2ncnc3c2nc2n3CCCCC2)CC1)C1CCCCC1` gave a max response of -1.8%.
`O=c1cc(-c2ccccc2)[nH]c2cc(F)ccc12` gave a max response of -3.07%.
With `COc1ccc(C=C(C#N)C#N)c(CSc2ccccn2)c1` the max response was -3.44%.
Work on `CC1C(=O)Nc2ccccc2N1C(=O)c1c(F)cccc1F` (configuration not stated) yielded a max response of -2.05%.
`CCOC(=O)C(C)Oc1cccc2c(=O)n(CC(=O)NCCc3ccc(OC)c(OC)c3)ccc12` (configuration not stated) gave a max response of -2.75%.
Molecule `COc1cc(CCC(=O)N2CCN(c3ccccc3Cl)CC2)cc(OC)c1OC` has a max response of -5.65%.
With `O=C(CCC1CCCN(C(=O)c2ccc(F)c(F)c2)C1)N1CCN(c2ccccn2)CC1` (configuration not stated) the max response was -2.81%.
